# Results reported in PubChem BioAssay AID1259343 (VanderVen Lab, College of Veterinary Medicine, Cornell …, 2017).
# Out of some 6,200 compounds screened, about 2,900 (47%) were called active. Rule as the data show it: active = inhibition above about 50%; inactive = the rest. So high a share suggests a set chosen from earlier hits. Some of the results follow.
# Test: Mycobacterium tuberculosis growth inhibition, primary screen (AID 1259343)
# Details: inhibition: at 10 µM, hits give high values; outcome: 10 uM
row,SMILES,inhibition
1,Cn1c(=O)c([N+](=O)[O-])c(N2CCN(Cc3ccc(Cl)cc3Cl)CC2)c2ccccc21,40.7% (inactive)
2,Cc1cc(=O)[nH]c(=S)[nH]1,0.31% (inactive)
3,Clc1ccc(N=C2SCCN2C2CCCCC2)cc1,90.5% (active)
4,O=c1c2c3nc4ccccc4nc3n(C3CCCC3)c2ncn1Cc1ccco1,-15.8% (inactive)
5,CCCCN(CCCC)CCCCSc1ccc(O)cc1,74.1% (active)
6,COc1cccc(-c2cnnc(N3CCC(OCc4ccccc4)CC3)n2)c1,30.1% (inactive)
7,CC(C)c1cc(=O)[nH]c(-n2nc(-c3cccs3)cc2NC(=O)c2ccc(Br)o2)n1,99.9% (active)
8,O=C(c1ccc2c(c1)OCO2)C1CCCN(Cc2nc3ccccc3s2)C1 (configuration not stated),inactive
9,NC(=O)c1csc(C(=O)NC2CC2c2cccc(Cl)c2)c1 (configuration not stated),27.2% (inactive)
10,O=C(Nc1ncccc1OCC1CCCCC1)c1cscn1,55.5% (active)
11,Fc1ccc(-c2nnc(SCc3cc(Cl)c4c(c3)OCCO4)o2)cc1,95.4% (active)
12,c1ccc(Sc2c(-c3ccccc3)nc3sccn23)cc1,34.5% (inactive)
13,CCCCC(CC)CNc1ncnc2sccc12 (configuration not stated),59.1% (active)
14,Cc1cc(C)cc(OCCN(C)C(=O)Nc2ccc(F)cc2)c1,30.4% (inactive)
15,O=C(CCS(=O)(=O)c1ccc(Cl)cc1)NCCC1=CCCCC1,79% (active)
16,COc1cccc(NC(=O)c2c[nH]c3c(c(C)nn3-c3ccccc3)c2=O)c1,90.4% (active)
17,COc1ccc(-c2oncc2-c2ccccc2)c(O)c1,-29.6% (inactive)
18,COc1ccc(C)cc1CCNC(=O)c1ccsc1,26.8% (inactive)
19,CSC(c1ccc(O)cc1)=[N+]1CCOCC1,99.3% (active)
20,O=C(Nc1ccc(Oc2ccccc2F)cc1)C1CCN(C(=O)C2CCCO2)CC1 (configuration not stated),inactive
21,O=c1oc(-c2ccc([N+](=O)[O-])cc2Cl)nc2cc(Cl)ccc12,28.8% (inactive)
22,CC(=NNC(=O)c1cc(-c2cccc3ccccc23)n[nH]1)c1ccccc1O,41.3% (inactive)
23,Cc1cc(C)cc(C(=O)C=C2NC(=O)CS2)c1,-74.8% (inactive)

row,SMILES,inhibition
1,CCOc1ccc(C2CC(c3ccc(F)cc3)=NN2C(=O)CN(C)C2CCCCC2)cc1 (configuration not stated),-49.7% (inactive)
2,O=c1ccc2ccc(OS(=O)(=O)c3cccs3)cc2o1,90.5% (active)
3,CN(C)P(=NC(=S)Nc1ccc(SC(F)F)cc1)(c1ccncc1)N(C)C,inactive
4,CCc1cc(OCCCCn2cnc3ccccc3c2=O)ccc1Cl,64.6% (active)
5,COc1cc(C)ccc1OCCCOc1ccc([N+](=O)[O-])cc1,41.8% (inactive)
6,NC(Cc1ccccc1)c1csc(Nc2cc(Oc3ccccc3)ncn2)n1 (configuration not stated),inactive
7,O=C(Cn1nnc([N+](=O)[O-])n1)c1cccs1,98.8% (active)
8,CCOc1ccc(OCCCCOc2ccc(F)cc2)cc1,8.32% (inactive)
9,O=C(Nc1cccc(-c2nc3c(s2)CCCC3)c1)C1CC1,7.39% (inactive)
10,Cc1nnc(NCCC23CC4CC(CC(C4)C2)C3)c(C#N)c1C,50.3% (active)
11,CCOc1ccc(CCN=C=S)cc1OCC,97.5% (active)
12,O=C(NC1CCCC1)c1ccccc1NS(=O)(=O)c1ccc(F)c(F)c1F,18.7% (inactive)
13,CCCc1cc(=O)[nH]c(-n2nc(C)cc2NC(=O)c2cccc(F)c2)n1,100% (active)
14,Cc1oc(-c2cc3c(cc2Cl)OCO3)nc1CN1CCCC1c1ccc(F)cc1 (configuration not stated),19.7% (inactive)
15,N#Cc1cccc(NN=C2CCN(c3ccc(F)cc3)CC2)c1,95.8% (active)
16,CNC(=O)COc1ccc(/C=C/c2ccccc2)cc1,51.1% (active)
17,O=C(NCCn1nc(-c2cccnc2)ccc1=O)Nc1ccc(C(F)(F)F)cc1,18.6% (inactive)
18,c1ccc(-c2noc(CCCc3c[nH]c4ccccc34)n2)cc1,71.6% (active)
19,COc1ccc2c(c1)CCCN2Cc1ccc(C(N)=O)cc1,20.6% (inactive)
20,CCOC(=O)c1cnc(SCc2ccc(Cl)cc2)nc1N,89.2% (active)
21,Cc1cc(Br)cc(Cl)c1NC(=O)C1(C)CC1(Cl)Cl (configuration not stated),-15.4% (inactive)
22,Cc1noc(C)c1C(=O)Nc1nc2cc(C(C)(C)C)ccc2o1,100% (active)
23,Cc1ccccc1N=C1NN=C(c2ccccc2F)CS1,68.3% (active)

row,SMILES,inhibition
1,O=C(NC(c1ccccc1)c1ccc2ccccc2n1)C1CCN(Cc2ccc(Oc3ccccc3)cc2)CC1 (configuration not stated),56.5% (active)
2,Cc1oc(-c2ccccc2)nc1C(=O)NCC1CCCCC1,16.3% (inactive)
3,CC1CN(C(=O)CN2CCc3sccc3C2c2cccc(F)c2)CCN1C(=O)Nc1ccc([N+](=O)[O-])cc1 (configuration not stated),-36.2% (inactive)
4,CCc1ccc(Nc2ccc([N+](=O)[O-])c3nonc23)cc1,85.6% (active)
5,O=c1[nH]nc(-c2ccccc2O)n1-c1ccc(Br)cc1,-5.57% (inactive)
6,CC1CN=C(Nc2ccc(C(C)C)cc2)S1 (configuration not stated),6.24% (inactive)
7,CCNC(=O)CSc1nnc(-c2ccc(C)cc2)o1,93.8% (active)
8,O=C(C=Cc1ccc2c(c1)OCO2)c1ccc(Cl)cc1Cl,73.5% (active)
9,O=C(NN=CC(Br)=Cc1ccccc1)c1cnccn1,-13.9% (inactive)
10,Cc1ccccc1C1CCCN(C(=O)c2cc(COc3cccc4cnccc34)on2)C1 (configuration not stated),46.4% (inactive)
11,N#Cc1c(Cl)c(Cl)c(Cl)c(C#N)c1Cl,102% (active)
12,CNC(=O)c1ccccc1NC(=O)c1ccc(C)c(Br)c1,23.1% (inactive)
13,Cc1ccc(OCc2cc(C(=O)N(C)CCc3ccccc3)no2)cc1C,93.7% (active)
14,O=C(COc1ccc2oc3c(c2c1)CCCC3)NCc1cccnc1,-6.78% (inactive)
15,CC(C)c1cc(=O)[nH]c(-n2nc(-c3cccs3)cc2NC(=O)c2cccc(F)c2)n1,99.2% (active)
16,Cc1nc2cc(NC(=O)C3CCCN(C(=O)OC(C)(C)C)C3)ccc2o1 (configuration not stated),82.6% (active)
17,O=C(NCCc1ccc(Br)s1)C1CCC1,-26.3% (inactive)
18,COC(=O)c1ccc(Cn2ncc(Cl)c(Cl)c2=O)o1,75.5% (active)
19,Cn1c(=O)oc2cc(NC(=O)C3CCCC(C(F)(F)F)C3)ccc21 (configuration not stated),-34.1% (inactive)
20,O=[N+]([O-])c1cc(S(=O)(=O)C(F)(F)F)ccc1N1CCN(c2ccccc2F)CC1,24.3% (inactive)
21,c1ccc2c(c1)oc1c(NCC3CCCCC3)ncnc12,23.3% (inactive)
